Structures can show the parent of a compound that is named as a salt. ± gives the standard deviation of the averaged measurements. The full ranking holds about 2,000 compounds; the median of “relative cell viability vs DMSO, compound + 0.2 uM CuET” is about 1, and the lowest 2% start at about 0.25. The sample holds the lowest values, similar compounds and a random draw of the others, so the mix is not that of the screen.
Tested on: TE10
Assay: relative cell viability vs DMSO, compound + 0.2 uM CuET (fraction); TE10 is an esophageal squamous carcinoma line; higher = less cytotoxic
Conditions: 2 µM; co-treatment: CuET (bis(diethyldithiocarbamate)copper) 0.2 uM; 48 h
Description: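 TE10 ESCC cells (1,000/well, 384-well plates) were treated with Selleck bioactive library compounds at 2 uM combined with 0.2 uM CuET (copper diethyldithiocarbamate) for 48 h. Viability was read by CellTiter-Glo and expressed relative to DMSO wells. Two technical replicates (A, B).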

| SMILES | relative cell viability |
| --- | --- |
| C=CC(=O)Nc1cccc(Nc2nc(Nc3ccc(OCCOC)cc3)ncc2F)c1 | 0.892 ± 0.11 |
| O=S(=O)(c1ccccc1)N(CC(F)(F)F)c1ccc(C(O)(C(F)(F)F)C(F)(F)F)cc1 | 1 ± 0.084 |
| CC(C)(O)C1CCC(C)(C2C(O)CC3(C)C4CC(OC5OC(CO)C(O)C(O)C5O)C5C(C)(C)C(OC6OCC(O)C(O)C6O)CCC56CC46CCC23C)O1 (configuration not stated) [Astragaloside A] | 1.15 ± 0.069 |
| OCc1c[nH]c2ccccc12 [Indole-3-carbinol] | 1.1 ± 0.11 |
| O=C(O)CCCc1c[nH]c2ccccc12 [3-Indolebutyric acid (IBA)] | 1.12 ± 0.072 |
| O=C(/C=C/c1ccc(CN(CCO)CCc2c[nH]c3ccccc23)cc1)NO [LAQ824 (Dacinostat)] | 0.145 ± 0.0072 |
| CC1(C)CCCC2(C)C1CCC1(C)OC(=O)CC12 (configuration not stated) [Sclareolide] | 1.05 ± 0.085 |
| O=S(=O)(NCCNCC=Cc1ccc(Br)cc1)c1cccc2cnccc12 | 1.12 ± 0.058 |
| CCN(CC)C(=S)SSC(=S)N(CC)CC [Disulfiram] | 0.0338 ± 0.0054 |
| Cn1cc(-c2[nH]c3cc(NC(=O)[C@H](N)C4CCCCC4)cc4c3c2C=NNC4=O)cn1 | 0.702 ± 0.016 |
| NC(=O)C1CCCc2c1[nH]c1ccc(Cl)cc21 (configuration not stated) [EX 527 (Selisistat)] | 1.15 ± 0.033 |
| CC(C)c1cc2c(N3CCN(C4=NCC(C)(C)S4)CC3)ncnc2s1 [MI-3 (Menin-MLL Inhibitor)] | 0.972 ± 0.023 |
| CC1(C)CCC2=C(O1)c1ccccc1C(=O)C2=O [Beta-Lapachone] | 0.246 ± 0.051 |
| CC1=CC(=O)c2ccccc2C1=O [Menadione] | 0.671 ± 0.13 |
| C=CC(=O)Nc1cc(Nc2nccc(-c3c[nH]c4ccccc34)n2)c(OC)cc1N(C)CCN(C)C | 0.476 ± 0.0093 |
| Cc1ccc(-n2[nH]c(C)c(N=Nc3cccc(-c4cccc(C(=O)O)c4)c3O)c2=O)cc1C [Eltrombopag] | 1.04 ± 0.1 |
| Cc1ccc(-n2[nH]c(C)c(N=Nc3cccc(-c4cccc(C(=O)O)c4)c3O)c2=O)cc1C [Eltrombopag Olamine] | 1.145 ± 0.0091 |
| OC(CC1c2ccccc2-c2cncn21)C1CCCCC1 (configuration not stated) | 1.13 ± 0.055 |
| C#Cc1cccc(Nc2ncnc3cc(OC)c(OCCCCCCC(=O)NO)cc23)c1 | 0.182 ± 0.024 |
| C#Cc1cccc(Nc2ncnc3cc(OCCOC)c(OCCO)cc23)c1 | 1.02 ± 0.013 |
| C#Cc1cccc(Nc2ncnc3cc(OCCOC)c(OCCOC)cc23)c1 [Erlotinib HCl (OSI-744)] | 1.18 ± 0.1 |

| SMILES | relative cell viability |
| --- | --- |
| C#Cc1cccc(Nc2ncnc3cc(OCCOC)c(OCCOC)cc23)c1 [Erlotinib] | 0.996 ± 0.091 |
| CN(C)C(=O)c1ccc(S(=O)(=O)c2ccc(NC(=O)C(C)(O)C(F)(F)F)c(Cl)c2)cc1 (configuration not stated) | 1.2 ± 0.14 |
| CCc1cnn2c(NCc3ccc[n+]([O-])c3)cc(N3CCCC[C@H]3CCO)nc12 | 0.842 ± 0.12 |
| COCC[n+]1c2c(n(Cc3cnccn3)c1C)C(=O)c1ccccc1C2=O [YM155 (Sepantronium Bromide)] | 0.111 ± 0.0058 |
| CCCCCCCCCCCCCCCc1cccc(O)c1C(=O)O [Anacardic Acid] | 1.26 ± 0.019 |
| CC1(C)Cc2c(-c3ccccc3)c(-c3ccc(Cl)cc3)c(CC(=O)O)n2C1 [Licofelone] | 1.17 ± 0.023 |
| N#Cc1ccc2[nH]c(O)c(-c3ccc(CN4CCOCC4)cn3)c2c1 | 1.4 ± 0.13 |
| Cc1nc2ccc(-n3ncc(C(=O)c4cc5ccccc5[nH]4)c3N)cc2[nH]1 | 0.987 ± 0.053 |
| CN(C)C(=S)NN=C(c1ccccn1)c1ccccn1 | 0.943 ± 0.047 |
| Clc1ccc(NN=C(c2ccccc2)c2ccccn2)nc1 | 0.03199 ± 0.00018 |
| O=C(Nc1cccc(Cl)c1)c1ccccn1 | 1.24 ± 0.1 |
| CC(=O)N[C@@H](CC(C)C)C(=O)N[C@@H](CC(C)C)C(=O)N[C@H](C=O)CCCNC(=N)N [Leupeptin Hemisulfate] | 1.16 ± 0.025 |
| N#CC(=Cc1ccc(-c2cc(Cl)ccc2Cl)o1)C(=O)Nc1cccc2ncccc12 | 1.06 ± 0.03 |
| COc1cc(C=CC(=O)N2CCC=CC2=O)cc(OC)c1OC [Piperlongumine] | 0.392 ± 0.035 |
| CC(NC(=O)Cc1cc(F)cc(F)c1)C(=O)NC1C(=O)N(C)c2ccccc2-c2ccccc21 (configuration not stated) | 0.97 ± 0.13 |
| CC1=NN(c2ccc(C(=O)O)cc2)C(=O)C1=Cc1ccc(-c2cc(C)c(C)cc2[N+](=O)[O-])o1 | 0.872 ± 0.091 |
| Cc1nc(-c2cn3c(n2)-c2ccc(-c4cnn(C(C)(C)C(N)=O)c4)cc2OCC3)n(C(C)C)n1 | 0.675 ± 0.072 |
| OCc1ccc(-c2ccc(-c3ccc(CO)s3)o2)s1 | 0.225 ± 0.01 |
| CC(=O)OCC(=O)[C@@]12N=C(C)O[C@@H]1C[C@H]1[C@@H]3CCC4=CC(=O)C=C[C@]4(C)[C@H]3[C@@H](O)C[C@@]12C [Deflazacort] | 1.03 ± 0.012 |
| CCOc1nc2cccc(C(=O)O)c2n1Cc1ccc(-c2ccccc2-c2nnn[nH]2)cc1 [Candesartan] | 1.06 ± 0.031 |
| CN(C)Cc1cccc(N=C(c2ccccc2)c2c(O)[nH]c3cc(C(N)=O)ccc23)c1 | 0.952 ± 0.014 |
